Measured values as given in PubChem BioAssay AID504848 (National Center for Advancing Translational Sciences (NCATS), 2011).
About 1,400 (61%) of roughly 2,300 compounds were called active. Not shown: some 29% with an inconclusive outcome. Calls follow the shape of the dose curve; as a rule, active = well fitted inhibition curve with a large enough effect; inconclusive = small, poorly fitted or top-dose-only effect, or effect the other way; inactive = no such curve, though single readings can be large or run the other way. So high a share suggests a set chosen from earlier hits. This is one part of the list.

test: Confirmation screen for delayed death inhibitors of the malarial parasite plastid, 96 hour incubation; also: nearly all actives have a fitted effect of over 60% in size; conditions: P. falciparum luciferase growth in erythrocytes; series mostly up to 28.7 µM
In short: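 Erythrocytes infected with luciferase-expressing P. falciparum (2% hematocrit, 0.1% parasitemia final) in RPMI 1640 with 0.5% Albumax, exposed to compounds 96 h at 37 C, 5% CO2. Growth inhibition read as decreased luciferase luminescence.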
Potency is read from the fitted curve at half-maximal effect.

Structure (SMILES)	Potency
CC[C@H]1OC(=O)[C@H](C)[C@@H](O[C@H]2C[C@@](C)(OC)[C@@H](O)[C@H](C)O2)C(C)[C@@H](O[C@@H]2O[C@H](C)C[C@H](N(C)C)[C@@H]2O)[C@](C)(OC)C[C@@H](C)C(=O)[C@H](C)[C@@H](O)[C@]1(C)O (stereo partly drawn)	2.82 µM (active)
Cn1nc([N+](=O)[O-])nc1Sc1nnc(-c2ccccc2)o1	11.2 µM (active)
Cc1oc(-c2ccccc2F)nc1CS(=O)(=O)CC(=O)NCCCN1CCN(C)CC1	inactive
COc1ccc(Nc2nnc(-c3ccccc3)c3ccccc23)cc1C(=O)N1CCCCC1	2.82 µM (active)
C=C1C(=O)O[C@@H]2[C@H]1CC[C@H](C)[C@]1(O)CCC(=O)[C@@]21C	7.08 µM (active)
O=C(c1cccc(Cl)c1)c1nn(-c2ccccc2)c(=O)cc1C(F)(F)F	6.31 µM (active)
Fc1cccc(CNc2ncnc3ccc(-c4ccc5c(c4)OCO5)cc23)c1	4.47 µM (active)
COc1cc(CNc2cccc(C(=O)O)c2)cc(Br)c1OCC(=O)NC(C)(C)C	12.6 µM (active)
COc1ccc(/C=C2\CCC/C(=C\C=N\N(C)C)C2=O)cc1	12.6 µM (active)
C=C1c2c(Cl)ccc(O)c2C(O)=C2C(=O)[C@]3(O)C(O)=C(C(N)=O)C(=O)[C@@H](N(C)C)[C@@H]3[C@@H](O)C12 (stereo partly drawn)	2 µM (active)
COc1cc2c(cc1OC)CN(C(=O)c1cccc(S(=O)(=O)N3CCc4ccccc43)c1)CC2	11.2 µM (active)
COc1ccccc1Nc1nnc(SCc2cc(=O)n3ccsc3n2)s1	4.47 µM (active)
NC(=O)c1ccc(NC(=O)C#Cc2ccccc2)cc1	1 µM (active)
CCOc1cccc2sc(NC(=O)CCS(=O)(=O)c3ccccc3)nc12	5.62 µM (active)
CCCc1cc(C(=O)N2CCCC(N3CCN(c4ccccc4F)CC3)C2)n(C)n1 (stereo not drawn)	10 µM (active)
CCOC(=O)c1c(-c2ccc(F)cc2)csc1NC(=O)c1c(-c2ccccc2)noc1C	7.08 µM (active)
Cc1ccc(N(Cc2ccco2)C(=O)c2ccc(N3CCCCC3)c([N+](=O)[O-])c2)cc1	10 µM (active)
CCCNC(=O)c1ccc(S(=O)(=O)c2ccc(OC)cc2)c([N+](=O)[O-])c1	5.01 µM (active)
Cc1oc(-c2ccccc2Cl)nc1CSCC(=O)N1CCCC1	11.2 µM (active)
CCOc1ccccc1NC(=O)/C(C#N)=C/c1cccnc1	12.6 µM (active)
COc1ccccc1OCC(=O)Nc1cc(Cl)ccc1Oc1ccccc1	inactive
Cc1coc2cc3oc(=O)c(CCC(=O)NCCCn4ccnc4)c(C)c3cc12	12.6 µM (active)

Structure (SMILES)	Potency
Cc1ccc(S(=O)(=O)N2CCN(c3ccc(C(=O)N4CCOCC4)cc3[N+](=O)[O-])CC2)cc1	4.47 µM (active)
O=C(Cc1cccs1)NCCc1ccc(Cl)cc1	5.62 µM (active)
O=C1C(Cl)=C(NC2CCCCC2)C(=O)N1c1ccc(Cl)cc1	12.6 µM (active)
CCCCNC(=O)c1onc(CSc2cc(C)ccc2C)c1C(=O)O	inactive
CCCCCCn1ccc(=N)cc1	3.55 µM (active)
CC(=O)Nc1sc2c(c1-c1nc3ccccc3s1)CCN(C(C)C)C2	0.316 µM (active)
COc1ccccc1OCCCOc1cccc(/C=C2\SC(=O)NC2=O)c1	11.2 µM (active)
OC1(c2cccs2)CN(c2ccc(Cl)cc2)C2=[N+]1CCCC2 (stereo not drawn)	6.31 µM (active)
CC(=O)O[C@H]1C(=O)[C@@]2(C)[C@H]([C@H](OC(=O)c3ccccc3)[C@]3(O)C[C@H](OC(=O)[C@H](O)[C@@H](NC(=O)c4ccccc4)c4ccccc4)C(C)=C1C3(C)C)[C@]1(OC(C)=O)CO[C@@H]1C[C@@H]2O	0.501 µM (active)
Cc1ccc(C)c(-n2nnnc2Sc2nnnn2-c2ccccc2)c1	10 µM (active)
CCOC(=O)C1CCCCN1Cc1cccc(OCc2ccccc2)c1 (stereo not drawn)	12.6 µM (active)
CCOc1ccc(/C=C2\SC(=S)N(C(C(=O)O)c3ccccc3)C2=O)cc1OC (stereo not drawn)	inactive
Cc1n[nH]c(=S)n(/N=C/c2ccccn2)c1=O	inactive
CSc1ccc(CNc2cccc3ccccc23)cc1	inactive
COc1cccc(/C=N/NC(=O)c2nc(-c3ccccc3)cc(-c3ccccc3)n2)c1O	7.94 µM (active)
Fc1ccc(CSc2nncn2NCc2ccc3c(c2)OCO3)cc1	inactive
CN(c1ccccc1)S(=O)(=O)c1ccc(NC(=O)c2nc(S(C)(=O)=O)ncc2Cl)cc1	inactive
Cc1cccc(N2CCN(S(=O)(=O)c3ccc4c(c3)NC(=O)CO4)CC2)c1C	11.2 µM (active)
CSc1ccccc1OCc1cc(C(=O)N(C)CCc2c(C)n[nH]c2C)no1	10 µM (active)
O=C(c1cccs1)N1N=C(c2ccccc2)CC1c1ccccc1O (stereo not drawn)	2.82 µM (active)
COc1ccc(Cl)cc1C(=O)Nc1ccncc1	12.6 µM (active)
NC(=O)C1CCN(CC(=O)Nc2cccc(C(=O)Nc3cccc(C(F)(F)F)c3)c2)CC1	1.12 µM (active)

Structure (SMILES)	Potency
Cc1ccc(NC(=O)c2cc(C(C)(C)C)nn2Cc2ccccc2)cc1	12.6 µM (active)
Cc1ccc(C)c(/C=C/C(=O)c2ccccc(=O)c2O)c1	11.2 µM (active)
Cc1cccc(C)c1Nc1c(-c2ccc(N3CCOCC3)cc2)nc2ncccn12	12.6 µM (active)
CN(C(=O)CN1C(=O)CCSc2ccc(S(=O)(=O)N3CCCC3)cc21)c1ccccc1	7.94 µM (active)
CCOC(=O)c1c(-c2ccc(C)cc2C)csc1NC(=O)CSc1nnnn1C	3.98 µM (active)
CC(CN1CCC(n2nccc2NC(=O)c2ccccc2Cl)CC1)c1ccccc1 (stereo not drawn)	10 µM (active)
CC(=O)c1ccc[n+](CC(=O)NC(C)c2ccccc2)c1 (stereo not drawn)	4.47 µM (active)
CN1CCN(C(=O)CCN2C(=O)/C(=C/c3cccc(Br)c3)SC2=S)CC1	3.98 µM (active)
COc1cccc(NC(=O)[C@H](Cc2c[nH]c3ccccc23)NC(=O)[C@@H]2Cc3ccccc3CN2)c1	12.6 µM (active)
CCOC(=O)CCC(=O)Nc1ncnc2c1C(c1ccccc1)c1c(ccc3ccccc13)O2 (stereo not drawn)	7.94 µM (active)
Nc1ccc2nc(-c3ccc(-c4nc5ccc(N)cc5[nH]4)cc3)[nH]c2c1	5.62 µM (active)
CN(Cc1cccc(Cl)c1Cl)C(=O)c1ccc(NC(=O)CC#N)cc1	4.47 µM (active)
CCOc1ccc2nc(C)cc(Nc3cccc([N+](=O)[O-])c3)c2c1	2 µM (active)
COc1ccc(Cl)cc1NC(=O)c1noc(C)c1[N+](=O)[O-]	12.6 µM (active)
CCC1CCC(C(=O)NC(CCSC)C(=O)NCCN(CC(C)C)CC(C)C)CC1 (stereo not drawn)	7.08 µM (active)
Cc1ccc(-n2cc(CN3CCC(CO)(Cc4cccc(C(F)(F)F)c4)CC3)cn2)cc1	7.94 µM (active)
O=C(c1[nH]ncc1-c1cccc(Br)c1)C1CO1 (stereo not drawn)	12.6 µM (active)
O=C(Nc1ccsc1C(=O)O)c1cccc(C(F)(F)F)c1	inactive
COc1ccc(-c2cc(-c3ccccc3)nc(SC(C)C(=O)O)c2C#N)cc1 (stereo not drawn)	10 µM (active)
CCOc1cc(/C=C2\CN(CC)C/C(=C\c3ccc(O)c(OCC)c3)C2=O)ccc1O	3.16 µM (active)
Cc1onc(-c2c(Cl)cccc2Cl)c1C(=O)Nc1nc(C(C)(C)C)cs1	6.31 µM (active)
COc1ccccc1Nc1nnc(SCC(=O)Nc2nc(-c3ccc(F)cc3)cs2)s1	10 µM (active)

Structure (SMILES)	Potency
COc1cccc(/C=N/N2CCN(C3c4ccccc4-c4ccccc43)CC2)c1O	14.1 µM (active)
CCCOc1cc(NCc2ccccc2)c2ncn(C(C)C)c2c1	2.82 µM (active)
COc1ccc(CN2C(=O)c3ccccc3C2C(=O)NC2CCC(C)CC2)c(OC)c1 (stereo not drawn)	7.08 µM (active)
Cc1ccc(NC(=O)C(=Cc2ccc(C(=O)O)cc2)C(=O)Nc2ccc(C)cc2C)c(C)c1	6.31 µM (active)
Cc1cccc(CCNC(=O)CNS(=O)(=O)c2ccc3nc(C)sc3c2)c1	1.58 µM (active)
CCOc1ccc(-c2c(C(=O)N/N=C/c3ccc(OC(C)C)cc3)nnn2-c2nonc2N)cc1	12.6 µM (active)
CSC1=NC(C)(C)C=C(/C=C/c2ccc(Cl)cc2Cl)N1	1.78 µM (active)
COc1ccccc1CCNC(=O)CCn1nc(C)c2c(C)n(-c3ccccc3)nc2c1=O	7.94 µM (active)
Cc1ccccc1OCC(=O)NCCC1=CCCCC1	inactive
CC1=NNC(=O)/C1=C\c1cn(-c2ccccc2)nc1-c1cccs1	5.62 µM (active)
Cc1ccc(Cl)cc1Nc1nc(-c2sc(NC(=O)C(C)(C)C)nc2C)cs1	2.82 µM (active)
Cc1cc2nsnc2c(S(=O)(=O)N2CCN(C)CC2)c1C	inactive
CCc1nn(CCCC(=O)NCc2ccccc2C)c(=O)c2cc3occc3n12	7.08 µM (active)
CCOC(=O)c1c(-c2ccc(-c3ccccc3)cc2)csc1NC(=O)c1cccc(N2C(=O)CCC2=O)c1	2.24 µM (active)
CC(=O)Oc1ccc(-c2csc(Nc3cccnc3)n2)cc1	inactive
Cc1ccc(NC2CCCN(C(=O)CSc3ccncc3)C2)cc1C (stereo not drawn)	12.6 µM (active)
Cc1cccc(Cn2nc(C(C)(C)C)cc2C(=O)Nc2ccc(F)cc2)c1	3.55 µM (active)
CCOCCCNC(=O)/C(C#N)=C/c1ccc(-c2ccc(S(=O)(=O)N3CCOCC3)cc2)o1	11.2 µM (active)
CSc1nnc2c3ccccc3n(CCc3ccccc3)c2n1	15.8 µM (active)
CCCCCCn1c(SCCC)nc2c1c(=O)[nH]c(=O)n2C	14.1 µM (active)
Cc1cc(C)n(CC(O)COc2ccccc2)n1 (stereo not drawn)	0.891 µM (active)
Cc1ccc(OCCSCc2nnc(NC(=O)Nc3cccc(Cl)c3)s2)cc1	2 µM (active)
